# From PubChem BioAssay (Tox21)
# Where “and” joins values, the source holds several entries; their conditions need not be identical. Equal entries are not always repeated. Results filed as inconclusive are left out. Entries that show only a call come without a potency. The source holds several records for some structures; these can differ, active in one and inactive in another. Calls of active or inactive are those of the source. Calls follow the shape of the dose curve; as a rule, active = well fitted curve in the direction sought with a large enough effect in the repeat runs; inconclusive = weak or mixed curves; inactive = no such curve, though single readings can be large; an effect the other way counts as inactive or inconclusive.
# Key:
# [1] = target: Cytochrome P450 2C19 (Homo sapiens) (UniProt P33261); assay: Cytochrome P450 Family 2 Subfamily C Member 19 (CYP2C19) small molecule antagonists: luciferase reporter qHTS assay (AID 1671197); also: nearly all actives have a fitted effect of over 65% in size; as to activity change, negative = inhibition: series mostly up to about 120 µM
# Cytochrome P450 2C19 (Homo sapiens), sequence (P33261 whole entry, looked up): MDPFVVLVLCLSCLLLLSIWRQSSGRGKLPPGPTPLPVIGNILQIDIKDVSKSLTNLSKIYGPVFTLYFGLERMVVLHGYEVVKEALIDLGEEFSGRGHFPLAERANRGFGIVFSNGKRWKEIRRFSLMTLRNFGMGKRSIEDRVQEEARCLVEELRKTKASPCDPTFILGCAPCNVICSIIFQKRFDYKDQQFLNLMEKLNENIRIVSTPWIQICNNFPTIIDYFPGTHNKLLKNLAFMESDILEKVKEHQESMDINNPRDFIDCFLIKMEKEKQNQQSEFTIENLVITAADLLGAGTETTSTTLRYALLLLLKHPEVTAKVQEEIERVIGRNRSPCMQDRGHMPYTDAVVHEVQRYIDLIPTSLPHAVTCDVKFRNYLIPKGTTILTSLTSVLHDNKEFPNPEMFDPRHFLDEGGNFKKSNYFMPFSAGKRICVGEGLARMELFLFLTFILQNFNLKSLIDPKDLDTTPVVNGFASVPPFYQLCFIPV
# Outline: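 Light output is proportional to CYP2C19 activity: proluciferin substrate is converted to luciferin, then detected by a luciferin detection reagent that also stops the 1 h, 37C NADPH-driven reaction. Ketoconazole serves as positive control.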
# [2] = target: Cytochrome P450 2C9 (Homo sapiens) (UniProt P11712); assay: Cytochrome P450 Family 2 Subfamily C Member 9 (CYP2C9) small molecule antagonists: luciferase reporter qHTS assay (AID 1671198); also: nearly all actives have a fitted effect of over 50% in size; as to activity change, negative = inhibition: series mostly up to about 120 µM
# Cytochrome P450 2C9 (Homo sapiens), sequence (P11712 whole entry, looked up): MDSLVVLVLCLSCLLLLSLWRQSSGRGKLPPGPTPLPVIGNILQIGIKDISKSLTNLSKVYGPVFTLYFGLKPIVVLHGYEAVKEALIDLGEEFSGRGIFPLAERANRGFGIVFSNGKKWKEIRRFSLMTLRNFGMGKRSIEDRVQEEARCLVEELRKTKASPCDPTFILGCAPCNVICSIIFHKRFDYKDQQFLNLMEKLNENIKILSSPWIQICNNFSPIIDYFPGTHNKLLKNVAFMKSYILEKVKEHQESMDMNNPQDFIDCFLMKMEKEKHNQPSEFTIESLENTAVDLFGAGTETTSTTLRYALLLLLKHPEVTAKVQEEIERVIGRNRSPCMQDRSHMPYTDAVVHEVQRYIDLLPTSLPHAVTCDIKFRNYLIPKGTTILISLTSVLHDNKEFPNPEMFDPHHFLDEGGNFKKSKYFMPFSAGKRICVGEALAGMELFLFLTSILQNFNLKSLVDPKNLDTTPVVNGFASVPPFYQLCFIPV
# Outline: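 CYP2C9 activity was measured with a P450-Glo proluciferin substrate. Enzyme–substrate mix was held with compound for 10 min at room temperature, then NADPH regeneration solution was added for 1 h at 37C. Luciferin product was read as luminescence.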
# [3] = target: Cytochrome P450 1A2 (Homo sapiens) (UniProt P05177); assay: Cytochrome P450 Family 1 Subfamily A Member 2 (CYP1A2) small molecule antagonists: luciferase reporter qHTS assay (AID 1671199); also: nearly all actives have a fitted effect of over 50% in size; as to activity change, negative = inhibition: series mostly up to about 120 µM
# Cytochrome P450 1A2 (Homo sapiens), sequence (P05177 whole entry, looked up): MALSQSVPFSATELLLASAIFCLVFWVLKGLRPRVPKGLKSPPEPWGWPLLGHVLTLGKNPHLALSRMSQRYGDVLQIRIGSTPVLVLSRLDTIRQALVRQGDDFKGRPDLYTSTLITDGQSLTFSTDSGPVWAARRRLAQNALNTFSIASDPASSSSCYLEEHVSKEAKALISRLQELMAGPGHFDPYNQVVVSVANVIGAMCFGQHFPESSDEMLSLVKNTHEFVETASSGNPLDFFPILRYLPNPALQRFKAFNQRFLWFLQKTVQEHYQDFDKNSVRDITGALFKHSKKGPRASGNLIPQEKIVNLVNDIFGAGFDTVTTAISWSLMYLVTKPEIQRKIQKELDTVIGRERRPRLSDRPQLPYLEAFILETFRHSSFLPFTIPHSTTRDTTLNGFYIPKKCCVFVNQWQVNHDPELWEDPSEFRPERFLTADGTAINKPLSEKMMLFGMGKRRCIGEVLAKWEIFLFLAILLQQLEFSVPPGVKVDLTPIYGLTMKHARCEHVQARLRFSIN
# Outline: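 Enzymatic CYP1A2 assay, human, luminescent: 10 min compound–enzyme–substrate preincubation, 1 h NADPH-dependent turnover, 20 min detection step, room temperature throughout. Reduced light indicates lower CYP1A2 activity.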
# [4] = target: Voltage-gated inwardly rectifying potassium channel KCNH2 (Homo sapiens) (UniProt Q12809); assay: Human Ether-a-go-go-Related Gene (hERG) channel small molecule antagonists: fluorescence cell-based qHTS assay (AID 1671200); also: nearly all actives have a fitted effect of over 50% in size; as to activity change, negative = inhibition: series mostly up to about 77 µM
# Voltage-gated inwardly rectifying potassium channel KCNH2 (Homo sapiens), sequence (Q12809 whole entry, looked up): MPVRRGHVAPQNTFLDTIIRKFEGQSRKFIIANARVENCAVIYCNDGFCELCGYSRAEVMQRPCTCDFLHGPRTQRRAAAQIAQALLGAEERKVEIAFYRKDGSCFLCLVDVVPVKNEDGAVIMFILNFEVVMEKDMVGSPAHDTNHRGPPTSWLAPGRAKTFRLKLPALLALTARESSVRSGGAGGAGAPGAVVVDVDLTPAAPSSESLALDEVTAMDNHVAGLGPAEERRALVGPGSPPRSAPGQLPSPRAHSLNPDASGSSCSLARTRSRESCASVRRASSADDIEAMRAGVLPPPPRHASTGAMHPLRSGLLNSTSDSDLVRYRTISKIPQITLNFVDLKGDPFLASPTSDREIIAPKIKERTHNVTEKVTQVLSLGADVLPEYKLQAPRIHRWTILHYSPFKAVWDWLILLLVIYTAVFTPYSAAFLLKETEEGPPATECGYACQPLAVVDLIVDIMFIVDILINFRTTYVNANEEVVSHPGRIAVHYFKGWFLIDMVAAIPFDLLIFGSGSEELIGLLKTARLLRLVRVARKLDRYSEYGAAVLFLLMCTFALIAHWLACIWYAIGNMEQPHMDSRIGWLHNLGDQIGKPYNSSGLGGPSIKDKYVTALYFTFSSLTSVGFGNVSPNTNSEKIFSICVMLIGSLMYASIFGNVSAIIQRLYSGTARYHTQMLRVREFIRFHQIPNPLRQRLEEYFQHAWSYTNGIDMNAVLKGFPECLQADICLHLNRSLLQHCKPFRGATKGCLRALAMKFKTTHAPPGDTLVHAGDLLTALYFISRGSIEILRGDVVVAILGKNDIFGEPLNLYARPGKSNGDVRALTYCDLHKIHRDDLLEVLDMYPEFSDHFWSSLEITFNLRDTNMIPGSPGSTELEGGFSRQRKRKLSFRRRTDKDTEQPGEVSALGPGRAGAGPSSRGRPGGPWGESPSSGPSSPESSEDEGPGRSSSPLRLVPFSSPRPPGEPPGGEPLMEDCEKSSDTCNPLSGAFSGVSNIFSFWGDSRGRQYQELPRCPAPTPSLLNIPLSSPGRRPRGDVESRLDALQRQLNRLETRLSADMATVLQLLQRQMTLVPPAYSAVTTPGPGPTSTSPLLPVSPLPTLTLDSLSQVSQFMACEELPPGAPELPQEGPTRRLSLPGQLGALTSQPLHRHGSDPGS
# Outline: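 Thallium flux as potassium surrogate: FluxOR II dye loaded 1 h at room temperature into hERG-expressing U2OS cells, then stimulus buffer added after 10 min. Kinetic 480 nm excitation/540 nm emission read, 2 min.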
# [5] = target: Cytochrome P450 3A4 (Homo sapiens) (UniProt P08684); assay: Cytochrome P450 Family 3 Subfamily A Member 4 (CYP3A4) small molecule antagonists: luciferase reporter qHTS assay (AID 1671201); also: nearly all actives have a fitted effect of over 50% in size; as to activity change, negative = inhibition: series mostly up to about 120 µM
# Cytochrome P450 3A4 (Homo sapiens), sequence (P08684 whole entry, looked up): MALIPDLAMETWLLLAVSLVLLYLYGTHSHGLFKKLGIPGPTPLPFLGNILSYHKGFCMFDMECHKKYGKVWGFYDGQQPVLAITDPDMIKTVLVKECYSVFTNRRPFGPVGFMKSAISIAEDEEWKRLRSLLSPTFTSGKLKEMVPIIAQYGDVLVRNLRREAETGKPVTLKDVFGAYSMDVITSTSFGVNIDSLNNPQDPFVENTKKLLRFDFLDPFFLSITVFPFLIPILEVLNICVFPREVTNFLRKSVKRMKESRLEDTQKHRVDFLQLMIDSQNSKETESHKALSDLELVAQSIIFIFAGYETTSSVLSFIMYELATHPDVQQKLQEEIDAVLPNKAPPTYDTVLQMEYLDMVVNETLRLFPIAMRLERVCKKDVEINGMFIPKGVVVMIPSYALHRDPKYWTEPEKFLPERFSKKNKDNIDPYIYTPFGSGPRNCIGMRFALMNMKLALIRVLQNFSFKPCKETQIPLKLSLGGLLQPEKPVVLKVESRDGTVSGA
# Outline: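 Recombinant human CYP3A4 converts a proluciferin substrate to luciferin over 1 h at room temperature after NADPH regeneration solution is added (compound preincubated 10 min); detection reagent stops reaction, luminescence read 20 min later as relative units.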
# Potency is read from the fitted curve at half-maximal effect.
Structure (SMILES),Potency [1],Potency [2],Potency [3],Potency [4],Potency [5],"activity change, negative = inhibition [1]"
CCCCCC1C(=O)CCC1CC(=O)OC (stereo not given),993 nM (active) and 3.56 µM (active),24.9 µM (active) and 31.7 µM (active),28 µM (active) and 28.3 µM (active),inactive,inactive,–
IC(I)I,39.9 µM (active) and 89.4 µM (active),35.5 µM (active) and 63.3 µM (active),25.2 µM (active),inactive,–,–
c1ccc2c(c1)[nH]c1ccccc12,7.83 µM (active) and 7.96 µM (active),inactive,2.21 µM (active) and 2.24 µM (active),inactive,inactive,–
Clc1ccc(Sc2cc(Cl)c(Cl)cc2Cl)cc1,6.92 µM (active) and 3.17 µM (active),inactive,11 µM (active) and 3.99 µM (active),inactive,inactive,–
Cc1ccc(S(=O)(=O)NCl)cc1,inactive,inactive and 75.1 µM (active),inactive and 75.1 µM (active),inactive,inactive,–
C1COCCN1,inactive,inactive,inactive,inactive,inactive,–
CCc1cccc2c3c([nH]c12)C(CC)(CC(=O)O)OCC3 (stereo not given),39.8 µM (active),31.6 µM (active) and 34.7 µM (active),inactive,inactive,inactive,–
CC[C@]12CCCN3CCc4c(n(c5ccccc45)[C@@](O)(C(=O)OC)C1)[C@@H]32,71 µM (active) and inactive,inactive,inactive,692 nM (active) and 1.69 µM (active),–,–
CCCCCC=O,inactive,inactive,inactive,inactive,inactive,–
COc1ccc2nc(N)sc2c1,39.9 µM (active) and 71 µM (active),39.9 µM (active),22.5 µM (active) and 31.7 µM (active),inactive,–,–
CC(C)[C@@H]1CC[C@@H](C)CC1=O,31.7 µM (active) and inactive,inactive,30.9 µM (active),inactive,inactive,–
C=CCOC(=O)C(=C)C,inactive,inactive,inactive,inactive,inactive,–
O=C(O)c1cc(=O)[nH]c(=O)[nH]1,40 µM (active) and inactive,inactive,40 µM (active) and inactive,inactive,inactive,–
CC1(C)OC(=O)NC1=O,inactive,inactive,inactive,inactive,–,–
Oc1ccc(C(c2ccc(O)cc2)C(Cl)(Cl)Cl)cc1,17.8 µM (active) and 20 µM (active),22.4 µM (active) and 12.6 µM (active),inactive,inactive,17.8 µM (active) and 20 µM (active),–
CC1(C)NC(=O)N(c2ccc([N+](=O)[O-])c(C(F)(F)F)c2)C1=O,2.52 µM (active) and 1.38 µM (active),10 µM (active) and 7.76 µM (active),11.2 µM (active) and 12.3 µM (active),inactive,–,–
CC1=CC(C)(C)Nc2ccccc21,75.6 µM (active),12.3 µM (active),inactive,inactive,2.75 µM (active),–
CCCCCCCCCCCCO,31.3 µM (active),inactive and 22.2 µM (active),inactive and 27.9 µM (active),inactive,inactive,–
Cc1ccc([N+](=O)[O-])c(C)c1,8.94 µM (active) and inactive,inactive,inactive,inactive,inactive,–
FC(F)(F)C(Cl)Br (stereo not given),inactive,inactive,inactive,inactive,inactive,–
O=[Se](O)O,56.5 µM (active),7.11 µM (active),inactive and 13.6 µM (active),inactive,inactive,-23.6% [at 23.6 µM] (inactive)
COc1cc([C@H]2Oc3cc([C@H]4Oc5cc(O)cc(O)c5C(=O)[C@@H]4O)ccc3O[C@@H]2CO)ccc1O,inactive,10 µM (active) and 8.71 µM (active),35.5 µM (active) and inactive,inactive,–,–
CC(=O)Oc1ccc(C(c2ccc(OC(C)=O)cc2)c2ccccn2)cc1,7.92 µM (active) and 24.5 µM (active),7.06 µM (active) and 12.3 µM (active),inactive,inactive,inactive,–
